# DT40 TDP1 no CPT: qHTS for Inhibitors of human tyrosyl-DNA phosphodiesterase 1 (TDP1): qHTS in cells in absence of CPT. Potency, µM (doses to about 46.2 µM), without a hit: at the top dose activity change, negative = growth inhibition, actives largely listed as inhibitors. AID 686978, 2013. DT40 Tdp1-/- hTDP1 cells, no CPT, ATP luminescence, 48 h. 15% of 420,000 active; further: potency means the concentration at half of the fitted maximal effect; nearly all actives have a fitted effect of over 55% in size
#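 Chicken DT40 Tdp1-/- cells complemented with human TDP1, screened without camptothecin (DMSO vehicle only), 400 cells/well. Compounds pin-transferred, cells incubated at 37 °C for at least 48 hr. Growth read as ATP-dependent luminescence (CellTiter-Glo, 30 min at RT).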
# DT40 TDP1 CPT: growth inhibition of DT40 Tdp1-/-;hTDP1 cells with camptothecin (screen for TDP1 inhibitors) | 12% of 420,000 active | chicken DT40 Tdp1-/-;hTDP1 cells + 20 nM CPT, ATP luminescence, 48 h | Potency, µM (titrated, usually from 46.2 µM), inactives show at the highest dose activity change, negative = growth inhibition, most hits filed as inhibitors; further: potency means the concentration at half of the fitted maximal effect; nearly all actives have a fitted effect of over 55% in size
#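 Chicken DT40 Tdp1-/- cells stably complemented with human TDP1 were seeded at 400 cells/well in medium containing 20 nM camptothecin, exposed to pin-transferred compounds, and grown at 37 °C for at least 48 hr. Viability was read as ATP luminescence.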
# IL-1B inflam inh: blocks inflammasome-driven IL-1 beta release; AID 743279; THP-1 LPS/ATP IL-1B secretion, AlphaLISA, 16 h; stronger effect = lower value; 4.7% of 360,000 active; activity change, % at 57.5 µM; in the data active means activity change below about -50%; inconclusive means mostly about -30% to -49%
#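 Secreted IL-1B measured by AlphaLISA bead assay after 16 h compound exposure of THP-1 cells; compounds (final up to 57.5 uM) added 1 h before LPS (250 ng/mL) and ATP (1.25 mM) stimulation; lower signal means less secretion.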
# HT1080-NT tox: kills 2HG-producing HT-1080-NT fibrosarcoma cells. HT-1080-NT fibrosarcoma viability, CellTiter-Glo ATP luminescence, 48 h. Potency, µM (top dose mostly 46.1 µM), without a hit: at the highest dose activity, negative = less viability, hits mostly cytotoxic. 1.6% of 360,000 active. AID 686970;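 further: NT is the 2HG producing partner of a matched IDH1 knockdown line; potency means the concentration at half of the fitted maximal effect; 0% = DMSO-treated cells and -100% = media-only wells without cells; nearly all actives have a fitted effect of over 55% in size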
#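 Luminescent CellTiter-Glo readout after 48 hours of compound exposure at 37 degrees C defined viability of HT-1080-NT cells. Activity was normalized to DMSO wells and cell-free media wells; concentration-response curves were fitted and assigned curve classes.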
# HT1080 IDH1KD tx: toxicity to HT-1080 IDH1 knockdown cells (counter line); HT-1080 IDH1 knockdown viability, ATP luminescence, 48 h; Potency, µM (doses to about 46.1 µM), for inactives: top-dose activity, negative = toxicity, actives largely listed as cytotoxic; 2% of 360,000 active; AID 686971;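 further: potency means the concentration at half of the fitted maximal effect; 0% = DMSO wells and -100% = cell-free medium wells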
#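 HT-1080-IDH1KD cells (IDH1 knocked down), 750/well in RPMI with 5% FBS, treated with compound 48 h at 37 degrees C. Viability by CellTiter-Glo luminescence, normalised to DMSO and no-cell wells; concentration-response curves classed.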
# Numbers without * were called inactive; ? = inconclusive; nt = no result shown; [ ] = dose if it differs, or a comment. An excerpt weighted towards active compounds, which were near 19% of everything screened. Unless noted, the call rests on the fitted dose curve; in most records, active means well fitted curve in the direction sought with a large enough effect; inconclusive means small, poorly fitted or top-dose-only effect, or another doubt; inactive means no such curve, though single readings can be large; an effect the other way counts as inactive or inconclusive. Unless noted, on the % scale 0 is the no-effect control and ±100 the full control effect.
SMILES,DT40 TDP1 no CPT,DT40 TDP1 CPT,IL-1B inflam inh,HT1080-NT tox,HT1080 IDH1KD tx
Cc1cccc(C)c1OCc1cc(C(=O)N2CCN(C3CCCC3)CC2)no1,?,?,-13.5,9.3%,6.1%
O=C(c1ccoc1)N1CCC2(CC1)Oc1ccc(Cl)cc1C(=O)C21CC(c2cccnc2)=NO1 (stereo not given),-12.9%,-14.0%,-6.9,1.5%,2.5%
CC(=O)Nc1ccc(NC(=O)COC(=O)c2cc([N+](=O)[O-])ccc2N2CCOCC2)cc1,?,-16.5%,11.9,-4.5%,0.8%
COc1cc(C(=O)N/N=C(\C)c2ccc3c(c2)OCO3)cc(OC)c1OC,1.64µM*,1.64µM*,83.2,2.06µM*,3.66µM*
COc1ccc(C(=O)N2C=Cc3ccccc3C2C#N)cc1 (stereo not given),-23.9%,-0.3%,8.5,3.0%,-2.0%
CCCc1c(-c2ccc(F)cc2)ncn1CCc1ccccc1OC,16.4µM*,?,-5.8,?,?
CCn1nc(C(=O)NCC(c2cccs2)N2CCOCC2)c2ccccc2c1=O (stereo not given),20.6µM*,14.6µM*,36.7,-2.8%,-3.4%
CC(=O)c1ccc(NC(=O)CSc2nnc3c(n2)[nH]c2ccccc23)cc1,16.4µM*,?,nt,nt,nt
O=Cc1cc2ccccc2nc1SCCCF,4.61µM*,?,47.8,16.4µM*,7.31µM*
COc1ccc(NS(=O)(=O)c2csc(C(=O)N3CCCC3)c2)cc1,?,-27.9%,12.4,16.2%,-0.5%
CC(=O)N(Cc1ccc(F)cc1)C1=C(NCCc2ccccc2)C(=O)c2ccccc2C1=O,1.84µM*,1.84µM*,-79.3*,5.8µM*,5.17µM*
CCOC(=O)[C@H]1[C@H]2COc3ccc(C)cc3[C@@H]2N2C(=O)c3ccc(C)cc3NC(=O)[C@@]12C,?,23.1µM*,0.0,-2.8%,-4.3%
CCNc1ncc2nc(-c3cccc(C#N)c3)c(=O)n(Cc3cccc(OC)c3)c2n1,0.5%,10.4%,nt,nt,nt
Cc1oc2c(cc(NS(=O)(=O)c3ccc(Cl)cc3)c3ccccc32)c1C(=O)O,-9.6%,?,36.0,-25.4%,-17.6%
Cc1ccccc1C(=O)Nc1cccc(NC(=O)c2ccc(-c3ccc(Br)cc3)o2)c1,8.2µM*,23.1µM*,20.7,-19.1%,-14.9%
Cc1nn(-c2ccc(Cl)cc2)c2[nH]c(=O)c(CNCc3ccc4c(c3)OCO4)cc12,18.4µM*,18.4µM*,-16.0,-12.8%,-0.9%
COc1ccc(CN2C(=O)NC3(CCCC3)C2=O)cc1F,24.5%,23.1%,15.5,24.5%,22.9%
OC(COCc1ccccc1)CN1CCN(c2ccccc2)CC1 (stereo not given),-10.1%,-10.8%,17.5,-1.2%,-10.2%
O=C1c2ccccc2C(=O)C12OC2c1ccc(Cl)cc1Cl (stereo not given),9.2µM*,5.17µM*,-101.3*,20.6µM*,?
COc1ccc(CNC(=O)Cc2nn(C)c(=O)c3ccccc23)cc1,7.31µM*,10.3µM*,1.6,-8.8%,-20.1%
COc1ccc(Cn2c(CCC(=O)Nc3ccc(C)cc3)nc3cccnc32)cc1,14.6µM*,?,?,-3.3%,-10.9%
Cc1ccccc1CN1C(=O)C(O)(CC(=O)c2ccncc2)c2ccccc21 (stereo not given),3.26µM*,4.61µM*,40.6,-15.9%,-15.5%
COCCNC(=O)C(=O)NCC(c1cccnc1)N1CCN(c2ccccc2F)CC1 (stereo not given),-28.9%,-19.8%,nt,nt,nt
COc1ccc(C(=O)C2CCCN(Cc3cnc(N4CCOCC4)s3)C2)cc1F (stereo not given),-20.0%,2.7%,35.2,-26.4%,-14.6%
CC(=O)OC[C@@]1(O)C[C@@]23CC[C@@H]4c5ccoc5CC[C@@]4(C)[C@@H]2CCC1C3,-20.5%[9.04 µM],-14.2%[9.04 µM],nt,nt,nt
CCn1cc([N+](=O)[O-])c(C(=O)N2N=C(c3ccc(O)c(OC)c3)CC2c2ccccc2O)n1 (stereo not given),?,?,-23.1,-22.1%,?
CCCCn1c(NCc2ccc(N(C)C)cc2)nc2ccccc21,25.9µM*,25.9µM*,?,-3.0%,-19.3%

# Bioassay records: PubChem, National Center for Advancing Translational Sciences (NCATS)
